Our source for the growth values is PubChem BioAssay (NCI).

The panel holds about 83,000 compounds, 20% with a hit somewhere; the sample as a whole holds those more often.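 Compound tested at a single concentration for 48 hours in 96-well plates; a percent growth value below 10 was scored as active.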 Values without a mark were called inactive. Activity calls are given as the source filed them.

The subject of this experiment is HL-60(TB) leukemia. In words: NCI-60 one-dose screen, 48 h (100 = growth as untreated, 0 = no growth, -100 = all killed). As to conditions: 10 µM unless noted.

Turning to `COc1cc(/C=C(/c2ccccc2)[N+](=O)[O-])c(OC)c2c1OCO2`, the growth is -23% (active).

For the compound `Cc1cc(=O)oc2cc(Oc3nc(-c4ccccc4)cn4c(-c5ccccc5)cnc34)ccc12`, the growth was 85.2%.

For the compound `O=C(O)c1ccc(NC(=O)c2ccc(Nc3ccnc(C(F)(F)F)c3)cc2)cc1`, the growth was 97.4%. In the case of `Cc1ccc2c(Cn3cc(CSc4nc5ccccc5o4)nn3)cc(=O)oc2c1` it was 109%; in that of `C=CCC(CCCC)(C(=O)OCC)C(=O)OCC`, 80.6%; in that of `COc1cccc(-c2[nH]c(=S)ncc2C(=O)c2ccccc2)c1`, 78.2%.

On to `COc1ccc(Cl)cc1Nc1nc(C(F)(F)F)ccc1C(=O)N/N=C/c1ccc(Cl)cc1`, for which the growth was 9.34% (active). In the case of `O=C1Nc2cc(Cl)ccc2Oc2cc(Oc3ccccc3)ccc21` it was 38.6%. To `CCN(CC)CCCNCCCNc1cc(OC)cc2cccnc12` belongs -3.42% (active); to `O=C1CC(C(F)(F)F)Cc2nc3ccc(Br)cc3cc21` (configuration not stated), 89.8%.

On to `CC(C)C(=O)Cc1cnccn1`, for which the growth is 134%. To `Oc1ccc(Cl)cc1-c1cc(-c2ccc(F)cc2)n[nH]1` belongs 74.9%. Turning to `COc1ccc(-c2nnc(COc3ccc(NC(=O)Nc4ccccc4)cc3F)o2)cc1`, the growth was 86.8%.

With `N=C1C=C(N)C(=O)c2ccccc21`, the growth is -32.8% (active). Turning to `Cc1ccc2c(c1)n([O-])c1cc(Cl)ccc1[n+]2=O`, the growth is 67.8%.

`CCOC(=O)c1c(NC(=O)c2ccc(C(C)(C)C)cc2)sc2cc(O)ccc12`: the growth is 67%. In the case of `O=C(/C=C/c1sc(Cl)nc1Cl)c1ccccc1` it was 42.2%.
